M4 PAM = positive allosteric modulators of human muscarinic M4 receptor | activation, % at 3 µM | 360,000 compounds, 0.4% hits | P08173 | CHO-K1 hM4/Gqi5, Fluo-8 calcium fluorescence, ACh EC20; 0% = ACh EC20, 100% = maximal ACh;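 active = activation above its plate's cutoff, the mean activation of sample wells plus 3 SD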
Target sequence (P08173 whole entry, looked up): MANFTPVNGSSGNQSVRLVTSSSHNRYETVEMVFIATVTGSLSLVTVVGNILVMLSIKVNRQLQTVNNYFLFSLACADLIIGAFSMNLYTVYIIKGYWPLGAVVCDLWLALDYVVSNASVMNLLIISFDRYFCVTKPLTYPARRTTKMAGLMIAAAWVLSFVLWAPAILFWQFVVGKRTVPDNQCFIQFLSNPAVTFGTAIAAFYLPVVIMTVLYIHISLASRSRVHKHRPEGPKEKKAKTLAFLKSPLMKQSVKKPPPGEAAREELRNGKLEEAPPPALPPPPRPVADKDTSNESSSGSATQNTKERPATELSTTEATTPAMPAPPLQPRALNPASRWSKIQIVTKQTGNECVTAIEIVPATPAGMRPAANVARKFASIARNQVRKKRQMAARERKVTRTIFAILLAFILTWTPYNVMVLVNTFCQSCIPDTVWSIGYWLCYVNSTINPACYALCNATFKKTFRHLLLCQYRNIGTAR
M1 ag parental = nonselective activator or artifact in parental CHO-K1 cells; Fluo-8 calcium fluorescence; scaled to maximal ATP response, vehicle zero; activation, % at 3 µM; 360,000 compounds, 0.48% hits; AID 602248; in the data active = activation above about 15%;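 note: untransfected CHO-K1 host cells lacking M1 receptor as counterscreen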
M4 ag = CHRM4 agonism in calcium assay. P08173. CHO-K1 hM4/Gqi5, Fluo-8 calcium fluorescence; vehicle 0%, full acetylcholine response 100%. activation, % at 3 µM. 360,000 compounds, 0.14% hits;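 active = activation above the run mean over all test wells plus 3 SD, cut at about 32% in these data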;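 note: peak over basal fluorescence ratio per well then scaled between controls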
CHO-K1 Ca antag = M1 antagonist counterscreen hit in parental CHO-K1 cells. AID 602250. ATP-induced calcium, Fluo-8 fluorescence. 360,000 compounds, 0.6% hits. inhibition, % at 3 µM;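 active = inhibition above a per-plate cutoff, the plate's mean sample inhibition plus 3 SD, cut at about 24% in these data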
M1 PAM parental = nonselective activator or artifact in parental CHO-K1 calcium assay | activation, % at 3 µM | 360,000 compounds, 0.02% hits | ATP EC20, Fluo-8 calcium fluorescence; 0% at ATP EC20, 100% at ATP max;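 active = activation above the run cutoff, the mean activation of all test compounds plus 3 SD, cut at about 40% in these data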;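 note: peak over basal fluorescence ratio in a 140 s read after ATP addition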
CHRM4 antagonist = blocks acetylcholine activation of human M4 receptor. 360,000 compounds, 0.73% hits. CHO-hM4 cells, ACh EC80, Fluo-8 calcium fluorescence. AID 624125. inhibition, % at 3 µM. P08173;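 active = inhibition above its plate's cutoff, the mean inhibition of sample wells plus 3 SD, cut at about 27% in these data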
Large screens that a line does not name were inactive. An excerpt weighted towards active compounds, which were near 2% of everything screened.

Nc1nc(SCc2ccccc2[N+](=O)[O-])c2ncn(Cc3ccccc3)c2n1	CHRM4 antagonist 40
O=C1/C(=C/c2ccc(F)cc2)CCC1C1CCCC1 (centres undefined)	CHO-K1 Ca antag 24
CSc1ncccc1C(=O)Nc1ccc(OC(F)(F)F)cc1	none
COC(=O)c1cccc(NC(=O)Nc2ccc(Cl)cc2Cl)c1	CHO-K1 Ca antag 28
N#CC1(CCCN2CCCCC2)c2ccccc2CCc2ccccc21	CHRM4 antagonist 26.4
CCOC(=O)c1ccc(NC(=O)C(CC)(CC)C(=O)OCC)cc1	CHO-K1 Ca antag 25
COc1ccc(NC(=O)COC(=O)c2ccc(Cl)c(S(N)(=O)=O)c2)c([N+](=O)[O-])c1	none
O=C(O)c1ccccc1-c1c2cc(I)c(=O)c(I)c-2oc2c(I)c(O)c(I)cc12	M1 ag parental 190, M4 ag 254, CHO-K1 Ca antag 71, CHRM4 antagonist 57
CSc1ccccc1NC(=O)CSCc1nc2sc(C)c(C)c2c(=O)[nH]1	none
CC(=O)C1=C(C)N2CCN=C2S1	none
CC(C)[C@H](N)c1cn([C@@H](CC(N)=O)C(=O)N2CCNCC2)nn1	none
Nc1[nH]c2cc([N+](=O)[O-])ccc2c1-c1ccccn1	M4 ag 54
O=C(NCCCN1CCCCCC1)c1cc2c(=O)oc3ccccc3c2s1	none
CC(=O)C1=CCC(c2ccc(C)cc2)N(S(=O)(=O)c2ccc(Cl)cc2)C1 (centres undefined)	none
O=C(Nc1ccc(Cl)c(Cl)c1)Nc1ccccc1O	CHO-K1 Ca antag 25
CNc1oc(-c2ccc(Cl)cc2)nc1P(=O)(c1ccccc1)c1ccccc1	M1 PAM parental 49
O=C(c1c[nH]c(C(=O)C(Cl)(Cl)Cl)c1)c1ccc(F)cc1Cl	none
COc1cccc(N2CCN(C(=S)NCc3ccco3)CC2)c1	CHO-K1 Ca antag 26
O=C(N/N=C/c1cccc2nccnc12)c1ccccc1O	none
CC1=C(C(=O)NCc2ccco2)C2(CCC(C)CC2)OC1=O (centres undefined)	none
COCc1ccc(C(=O)N2CCCC(Nc3ccc4c(c3)OCCO4)C2)o1 (centres undefined)	none
COc1ccc(C(C(=O)NC2CCCC2)N(C(=O)c2ccoc2C)c2ccccc2)cc1 (centres undefined)	none
CC(=O)Nc1c(O)nc(SCC(=O)Nc2ccc(C(C)=O)cc2)[nH]c1=O	none
CCCCn1c(Cc2ccccc2)n[nH]c1=S	CHRM4 antagonist 83.2
Cc1occc1C(=O)NC(C)CCc1ccccc1 (centres undefined)	none
Cc1ccc(S(=O)(=O)N(C)c2ccc(C(=O)NCC(c3ccco3)N(C)C)cc2)cc1 (centres undefined)	none
COc1ccc(-c2csc3ncn(-c4ccccc4OC)c(=O)c23)cc1OC	M4 PAM 30.0
CN(C)c1cc(Nc2ccc(O)cc2)c([N+](=O)[O-])c2nonc12	none
O=C(Nc1cccc(S(=O)(=O)NC2=NCCC2)c1)c1ccc(C(F)(F)F)cc1	none
O=C(COc1cccc2c1CCN(Cc1ccc(Cl)cc1)C2=O)N1CCOCC1	none
COc1ccc(NC(=O)C2(N(CC(C)C)C(=O)Cn3nnnc3N)CCCCC2)cc1	CHO-K1 Ca antag 25
COc1cccc(CNc2cnc3ccccc3c2)c1O	M1 ag parental 16
Cc1cccc(NC(=O)CSc2nnc(-c3cnccn3)n2Cc2ccco2)c1	CHO-K1 Ca antag 29
Oc1ccc(/C=N/Nc2ccc(C(F)(F)F)cn2)cc1	none
Cc1cccc2c1CCCC2=O	none
COc1ccccc1NC(=O)c1cc(OC)c(OC)cc1[N+](=O)[O-]	M1 ag parental 16
COc1ccccc1CCN1CCCC(CN(C)CC(C)(C)CO)C1 (centres undefined)	CHRM4 antagonist 30
CSc1ncccc1C(=O)OCC(=O)NC1CCS(=O)(=O)C1 (centres undefined)	M1 ag parental 16
CC(=O)Nc1ccc(OCC(=O)c2ccc(C)cc2C)cc1	none
CCOCc1nnc(NC(=O)C2c3ccccc3Oc3ccccc32)s1	M1 ag parental 20
CCOc1ccc(CCNC(=O)c2cccc(S(=O)(=O)N3CCN(C(C)=O)CC3)c2)cc1OCC	none
O=C(c1cc2cccc([N+](=O)[O-])c2oc1=O)N1CCOCC1	none
C[C@H]1CN([C@@H](C)CO)C(=O)CCCn2cc(nn2)CO[C@@H]1CN(C)C(=O)c1ccncc1	none
O=C(NCc1ccc2c(c1)OCO2)c1nc(S(=O)(=O)Cc2ccccc2)ncc1Cl	none
COC(=O)c1[nH]c2ccc(F)cc2c1NS(=O)(=O)c1ccc(OC)cc1	CHRM4 antagonist 29
CC1CCN(CC(=O)Nc2ccc(S(=O)(=O)N3CCCC(C)C3)cc2)CC1 (centres undefined)	M1 ag parental 18
COc1ccc(S(=O)(=O)Nc2c(C(=O)O)[nH]c3ccc(OC)cc23)cc1	none
O=C(/C=C/c1ccc(S(=O)(=O)N2CCOCC2)cc1)NC(=S)Nc1ccc(Cl)cc1Cl	none
COC(=O)Nc1ccc(S(=O)(=O)N2CCCC(C(=O)N3CCOCC3)C2)cc1 (centres undefined)	none
COc1ccccc1NC(=O)CSc1nc(O)c(Cc2ccccc2)c(=O)[nH]1	none
Cc1[nH][nH]c(=O)c1C=NCc1cccnc1	none
O=C(O)c1ccccc1-c1ccccc1C(=O)Nc1ccc2c(c1)oc(=O)c1ccccc12	none
Nc1c(C(=O)NCc2ccc3c(c2)OCO3)nnn1CC(=O)Nc1ccc(Br)cc1	none
O=C(CSc1nnc(-c2ccncc2)n1-c1ccccc1)NC1CC1	none
CC(=O)c1ccc(OCCCC(=O)Nc2cccc(-c3nn[nH]n3)c2)cc1	none
CCNc1ccc(Br)cc(C(=O)/C=C/c2ccc(Cl)cc2Cl)c1=O	CHRM4 antagonist 40
Cc1nn(-c2ccccc2)c(Cl)c1/C=C/C(=O)c1ccccc1	CHO-K1 Ca antag 28
CCn1cc(C(=O)NCc2ccc3c(c2)OCO3)c(=O)c2cc(F)c(N3CCN(C(=O)c4ccco4)CC3)cc21	none
CN(C)CCCN(C(=O)c1cc(-c2cccs2)nc2ccccc12)c1nc2c(F)cccc2s1	CHRM4 antagonist 27
Cc1ccc2cc(NC(=O)C3(C)CCN3CC(C)C)ccc2n1 (centres undefined)	none
c1ccc2c(c1)ccc1ncccc12	M4 PAM 21
COc1ccccc1Nc1nc2ccccc2n2cnnc12	none
O=[N+]([O-])c1c(Nc2ccc(O)cc2)cc(Cl)c2nonc12	CHO-K1 Ca antag 44.5, CHRM4 antagonist 78.2
CCn1c(=O)c([N+](=O)[O-])c(Cl)c2ccccc21	CHRM4 antagonist 39
COC(=O)c1cc(S(=O)(=O)N2CCOCC2)ccc1Sc1ccccc1N	M4 PAM 22
